{"source": "ChEMBL document CHEMBL3988442", "about": "“University of Dundee, Small-Polar-MMV Screening Library” (2021)", "note": "About 13,000 (27%) of roughly 48,000 compounds showed an effect of 50% or more. Some of the results follow."}
{"tested_on": "Wolbachia pipientis", "assay": "Anti-Wolbachia Cell-Based Screen", "assay_type": "functional", "set-up": "scale not given: in the data most compounds retested in dose-response had high values", "details": "5 µM", "units": {"Percent Effect": "%"}}
{"smiles": "CN(C)C(=O)COC[C@@]12CCC[C@@H]1CN(C1CCCC1)C2.O=C(O)C(F)(F)F", "Percent Effect": -10.47}
{"smiles": "CC(=O)NCC(=O)N1CCc2c(CN(C)C)nn(C(C)C)c2C1", "Percent Effect": -2.95}
{"smiles": "Cc1nc2scc(C)n2c1CNc1ccc(C(=O)O)cc1", "Percent Effect": 1.868}
{"smiles": "CN1CCN(C(=O)CCc2cc(Br)cs2)CC1", "Percent Effect": -6.424}
{"smiles": "CCc1nccn1-c1cncc(C2CCCN2Cc2cccnc2)n1", "note": "(centres undefined)", "Percent Effect": -2.141}
{"smiles": "CCn1c(C2CCN(Cc3cc(C)n(NC(C)=O)c3C)CC2)n[nH]c1=O", "Percent Effect": 1.026}
{"smiles": "COc1ccc(F)cc1CN1CCC(O)(CN2CCCCC2)C1", "note": "(centres undefined)", "Percent Effect": 8.228}
{"smiles": "CS(=O)(=O)N1CCC2(CC1)CC(CC(=O)NC1CC1)c1ccccc12", "note": "(centres undefined)", "Percent Effect": 17.75}
{"smiles": "Cc1ccc(NC(=O)NCC(c2cnn(C)c2)N(C)C)c(C)c1", "note": "(centres undefined)", "Percent Effect": -2.112}
{"smiles": "O=C(c1ccccc1)N1CCN(CC2CCOc3ccccc3C2)CC1", "note": "(centres undefined)", "Percent Effect": -9.678}
{"smiles": "COc1ccc(F)c(CN2CCCC(O)(CNCc3ccoc3)C2=O)c1", "note": "(centres undefined)", "Percent Effect": 4.177}
{"smiles": "Cc1cccc(-c2[nH]ncc2CNCC2CCN(CC(C)O)CC2)c1", "note": "(centres undefined)", "Percent Effect": -2.172}
{"smiles": "c1cc(-c2nnc([C@H]3CCN(C4CCOCC4)C3)o2)ccn1", "Percent Effect": -3.579}
{"smiles": "CCn1cc(CN2CCCN(C(=O)C3=NN(C)C(=O)CC3)CC2)cn1", "Percent Effect": 3.458}
{"smiles": "COc1cccc(CNCCc2cccc(C(N)=O)c2)c1", "Percent Effect": -2.153}
{"smiles": "Cc1ccc(C(=O)O)cc1NC(=O)C1CC=CC1", "Percent Effect": -2.837}
{"smiles": "CS(=O)(=O)N1CCC2(CC1)COC(COc1cccnc1)C2.O=C(O)C(F)(F)F", "note": "(centres undefined)", "Percent Effect": -9.864}
{"smiles": "Cc1cnc(C(C)(C)NC(=O)NCc2ccc(C#N)cc2F)s1", "Percent Effect": -5.008}
{"smiles": "COCCN1CCN(C(=O)c2ccc(C)cc2OC)[C@H]2CS(=O)(=O)C[C@H]21", "Percent Effect": 5.009}
{"smiles": "Cn1cnc(S(=O)(=O)NCCN2CCCCCC2=O)c1Cl", "Percent Effect": -2.808}
{"smiles": "Cc1csc(CCCNC(=O)[C@H]2CNC[C@@H](C(=O)N3CCCC3)C2)n1", "Percent Effect": 5.026}
{"smiles": "CCC(C)(NCc1cccc(NC(C)=O)c1)c1nc(C)cs1", "note": "(centres undefined)", "Percent Effect": -6.571}
{"smiles": "Cn1cc(NC(=O)CCCc2cccs2)c(=O)n(C)c1=O", "Percent Effect": -5.332}
{"smiles": "CN(Cc1cccc(O)c1)CC1CCCN(CCc2ccc(Cl)cc2)C1", "note": "(centres undefined)", "Percent Effect": 2.569}
{"smiles": "CCOc1ncccc1NC(=O)N1CCOCC1C", "note": "(centres undefined)", "Percent Effect": -9.997}
{"smiles": "Cc1cc(C2CCCN2Cc2cc(-c3ccco3)on2)on1", "note": "(centres undefined)", "Percent Effect": -89.63}
{"smiles": "CC(C)C1CN(C(=O)c2ccsc2)CCS1", "note": "(centres undefined)", "Percent Effect": 1.544}
{"smiles": "Cc1csc(C(Cc2ccsc2)NC(=O)Cn2cccnc2=O)n1", "note": "(centres undefined)", "Percent Effect": 109.1}
{"smiles": "Cc1ccc(-c2cn[nH]c2C2CCCN(c3cnccn3)C2)cc1", "note": "(centres undefined)", "Percent Effect": -26.5}
{"smiles": "Cc1cncc(C2CCCN2CCO)n1", "note": "(centres undefined)", "Percent Effect": 153.6}
{"smiles": "Cc1ncsc1CN1CCOC(C)(C(N)=O)C1", "note": "(centres undefined)", "Percent Effect": 122.3}
{"smiles": "CC(C)c1nn(C)c(N(C)C)c1CNCc1cccc(CN(C)C)c1.Cl", "Percent Effect": -0.8074}
{"smiles": "COc1ccc(OCc2nc(C(=O)N3CCC(NC(C)=O)C3)co2)cc1", "note": "(centres undefined)", "Percent Effect": 5.881}
{"smiles": "COc1cc(NC(=O)N(C)C(C2CC2)C2CC2)ncn1", "Percent Effect": -1.888}
{"smiles": "CNC(=O)NC(=O)CCSc1ccccc1Cl", "Percent Effect": -6.595}
{"smiles": "NC(=O)c1nc(CN2CCOC(C(F)(F)F)C2)no1", "note": "(centres undefined)", "Percent Effect": -3.309}
{"smiles": "Cc1cccc(-n2cc(C(=O)N3CCn4c(C)nnc4C3)nn2)c1", "Percent Effect": 7.104}
{"smiles": "Cc1cc(C[S+]([O-])CC(=O)NCC(C)C)no1", "note": "(centres undefined)", "Percent Effect": -9.622}
{"smiles": "COc1ncccc1CN1Cc2nccn2CC(Cn2cccn2)C1", "note": "(centres undefined)", "Percent Effect": 99.64}
{"smiles": "COC(=O)c1cccc(C(=O)N2CCN(c3cc(Cl)ccc3C)CC2)n1", "Percent Effect": 103.9}
{"smiles": "COCCN1CCO[C@@H]2CN(C(=O)Cc3ccccc3)CC[C@@H]2C1.O=C(O)C(F)(F)F", "Percent Effect": 12.5}
{"smiles": "c1cc(-c2cnccn2)cc(-c2ccn(CCN3CCCCC3)n2)c1", "Percent Effect": 11.58}
{"smiles": "CC(C)[C@@H]1CN(Cc2cnc(C3CCCCC3)nc2)C[C@H]1C(=O)O", "Percent Effect": -8.433}
{"smiles": "Cc1noc(CNc2c(N3CCCC3)cccc2N2CCCC2)n1", "Percent Effect": 12}
{"smiles": "CN(Cc1cc(C2CC2)on1)C(=O)CN1C(=O)OC(C)(C)C1=O", "Percent Effect": -4.246}
{"smiles": "COc1ccc(CC(=O)NC2(C)CCS(=O)(=O)C2)cc1F", "note": "(centres undefined)", "Percent Effect": 7.488}
{"smiles": "CN1CCN(c2cc(CNC(=O)c3ccc(=O)n(C)c3)ccn2)CC1", "Percent Effect": 6.282}
{"smiles": "CN(C)CCCn1ccnc1C1CCN(c2cccc(C(=O)O)n2)CC1", "Percent Effect": -0.5716}
{"smiles": "CC(=O)NCC(=O)N1CC[C@H](OCC2CC2)[C@@H]1Cc1cccnc1.O=C(O)C(F)(F)F", "Percent Effect": -17.55}
{"smiles": "Cc1nc(CC(=O)N2c3ccccc3OCC2C)cs1", "note": "(centres undefined)", "Percent Effect": -16.16}
{"smiles": "COc1cc(C(C#N)NC(=O)CC2=CCCCC2)cc(OC)c1OC", "note": "(centres undefined)", "Percent Effect": -9.8}
{"smiles": "CCN(CC)CC(=O)N1CCN(CCc2ccncc2)CC1", "Percent Effect": -8.418}
{"smiles": "CCS(=O)(=O)NCCNC(=O)c1cc(Cl)c2c(c1)OCCCO2", "Percent Effect": 12.52}
{"smiles": "Cc1ccc(CN2CCC(F)(F)C3(CCN(c4cnccn4)C3)C2)o1.O=C(O)C(F)(F)F.O=C(O)C(F)(F)F", "note": "(centres undefined)", "Percent Effect": 15.24}
{"smiles": "O=C(c1cc2c(s1)CCOC2)N1CCCC1Cn1cccn1", "note": "(centres undefined)", "Percent Effect": 107.9}
{"smiles": "CCNC(=O)[C@@H]1C[C@@H](NC(=O)c2ccc(C)s2)CN1Cc1ccccn1", "Percent Effect": 112.7}
{"smiles": "COCCN1CCC(Cc2cncc(-c3ccc(C(=O)O)cc3)n2)C1", "note": "(centres undefined)", "Percent Effect": -8.312}
{"smiles": "CC(=O)N1CCO[C@@H]2CN(S(=O)(=O)c3cccs3)CC[C@@H]2C1", "Percent Effect": 114.4}
{"smiles": "CCCNC(=O)NCc1cccnc1OC", "Percent Effect": 1.177}
{"smiles": "CN1CCN(c2cc(CCNC(=O)C3CCC3)nc(C3CC3)n2)CC1", "Percent Effect": -16.77}
{"smiles": "Cc1ccc(-c2nc(C3CCN(C(=O)c4cnn(C)c4)CC3)no2)cn1", "Percent Effect": 103.5}
{"smiles": "COc1ccc(CNC(=O)N2CCN(CC(O)C3CC3)CC2)cc1.Cl", "note": "(centres undefined)", "Percent Effect": 99.74}
{"smiles": "O=C(NCCNc1cccnc1)C(c1cccnc1)N1CCCC1", "note": "(centres undefined)", "Percent Effect": -8.824}
{"smiles": "COc1cc(N2CCc3ncnc(-c4cnn(C)c4)c3CC2)ncn1", "Percent Effect": -4.032}
{"smiles": "CC(C)c1nc(C2CCCN2c2ccnc(C3CCCC3)n2)no1", "note": "(centres undefined)", "Percent Effect": 0.08889}
{"smiles": "Cc1ccc(NC(=O)C(C)N2CCCN(c3nccs3)CC2)c(C)c1", "note": "(centres undefined)", "Percent Effect": -5.233}
{"smiles": "Cc1nc(CNCc2c(C)nn(C)c2N2CCOCC2)cs1", "Percent Effect": -13.32}
{"smiles": "Cc1noc(C)c1CN1CCn2cc(CN3CCOCC3)nc2C1", "Percent Effect": 95.37}
{"smiles": "CCOCc1ccccc1NC(=O)NC1CCN(C2CCCC2)C1", "note": "(centres undefined)", "Percent Effect": -8.399}
{"smiles": "OC1(CNCCSCc2ccccc2)CCCNC1", "note": "(centres undefined)", "Percent Effect": 3.749}
{"smiles": "Cc1n[nH]c(C)c1CNc1nc(-c2ccco2)nc2c1CCNCC2", "Percent Effect": 0.9084}
{"smiles": "O=S(=O)(Nc1c(F)cccc1N1CCCC1)c1cncc(F)c1", "Percent Effect": -6.105}
{"smiles": "CN1CC2(CCCN(Cc3cccc(Oc4ccccc4)c3)C2)OC1=O", "note": "(centres undefined)", "Percent Effect": 123.2}
{"smiles": "CC(C)Oc1ncc(C(=O)N2CCC(CC(N)=O)CC2)cc1Cl", "Percent Effect": -16.32}
{"smiles": "N#Cc1cccc(N2CCOCC3(CCCN(C(=O)NC4CC4)C3)C2)c1", "note": "(centres undefined)", "Percent Effect": 10.86}
{"smiles": "Cl.O=C(Nc1nc2c(s1)CNCC2)C1CC1", "Percent Effect": 114.1}
{"smiles": "Cc1cc(C)n(C2CCCN(C(=O)CCNc3ncccn3)C2)n1", "note": "(centres undefined)", "Percent Effect": 114.6}
{"smiles": "CCOc1ccccc1C(C(=O)O)N(C)Cc1nc(C)c[nH]1", "note": "(centres undefined)", "Percent Effect": 110.9}
{"smiles": "CCc1nc(CC(=O)N2CCCC2Cn2cccn2)cs1", "note": "(centres undefined)", "Percent Effect": -8.177}
{"smiles": "O=C(O)C(F)(F)F.O=C(O)C(F)(F)F.c1cncc(N2CCCn3nnc(CN4CCCCC4)c3C2)c1", "Percent Effect": 109.4}
{"smiles": "Cc1ccccc1CN(C)Cc1nc2c(cnn2C)c(=O)[nH]1", "Percent Effect": 16.78}
{"smiles": "Cc1ccc(C(=O)N2CCN(Cc3ccsc3)CC2)n1C", "Percent Effect": -3.003}
{"smiles": "c1ccc(CCc2noc(CN3CCC(N4CCSCC4)CC3)n2)cc1", "Percent Effect": -3.456}
{"smiles": "O=C(Cc1csc(-c2cccc(Cl)c2)n1)NCc1cccc(C(=O)O)c1", "Percent Effect": 106.6}
{"smiles": "Cc1n[nH]cc1CNC(C(=O)N1CCOCC1)c1ccccc1", "note": "(centres undefined)", "Percent Effect": 6.045}
{"smiles": "Cc1ccc(C(O)CNCc2c(C(C)C)nn(C)c2N(C)C)cc1", "note": "(centres undefined)", "Percent Effect": 2.504}
{"smiles": "CC(C)c1nnc2n1CCN(C(=O)CN(C)Cc1ccccc1)C2", "Percent Effect": 95.98}
{"smiles": "CCS(=O)(=O)N1CC(=O)N(CCCc2ccccc2)CC(O)C1", "note": "(centres undefined)", "Percent Effect": 108.2}
{"smiles": "CN(Cc1cccs1)C(=O)CNC1CCc2ncnn2C1", "note": "(centres undefined)", "Percent Effect": -0.9071}
{"smiles": "NS(=O)(=O)c1cc(C(=O)N2CCCC(n3ccnc3)C2)cs1", "note": "(centres undefined)", "Percent Effect": 104.4}
{"smiles": "CCN(C(=O)c1ccccc1I)C1CC(=O)NC1=O", "note": "(centres undefined)", "Percent Effect": 4.049}
{"smiles": "CC(C)OCc1nn(C)c2c1CCN(CC1CC1)C2.O=C(O)C(F)(F)F", "Percent Effect": 103.7}
{"smiles": "CC(C)(O)CCc1cccc(C(=O)NCc2cnn3cccnc23)c1", "Percent Effect": 6.543}
{"smiles": "Cc1ccc(C2CCCN(C(=O)c3cnn(C)c3)C2)nc1", "note": "(centres undefined)", "Percent Effect": 105.1}
{"smiles": "CCN(Cc1cccc(C(=O)Nc2ncc(C)s2)c1)[C@H]1COC[C@@H]1O", "Percent Effect": -30.5}
{"smiles": "Cc1ncccc1C(=O)Nc1cccc(Cn2ccccc2=O)c1", "Percent Effect": 100.7}
{"smiles": "Oc1nc(C2CCN(Cc3ccccn3)CC2)cc2ccccc12", "Percent Effect": 103.3}
{"smiles": "Cc1ccnc(NCc2cccc(OCCN3CCOCC3)c2)n1", "Percent Effect": 10.24}
{"smiles": "Cc1ccc2c(c1)C(=O)CC1(CCN(Cc3ccccc3)CC1)O2", "Percent Effect": 106.6}
